Holding throughout (settings): mRNA level, 48 h; actives raise or lower the signal
Read-out in experiment [1]: JUN Transcription Factor, JUN (gene 3725)
Description: LTEA_HepaRG_JUN: Life Technologies and Expression Analysis (LTEA) Assay for JUN Transcription Factor using HepaRG (AID 2283513). The procedure, abridged: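 mRNA measured by TaqMan qRT-PCR after 48 h chemical exposure of HepaRG cultures; normalization to three housekeeping genes. Duplicate eight-point half-log curves from 100 uM in 0.5% DMSO; gain or loss fitted against DMSO baseline.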

Read-out in experiment [2]: Lipase C (LIPC), LIPC (gene 3990)
Description: LTEA_HepaRG_LIPC: Life Technologies and Expression Analysis (LTEA) Assay for Lipase C (LIPC) using HepaRG (AID 2283514). In outline: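 In this multiplexed gene-expression screen, human HepaRG cultures received test chemicals for 48 h across eight concentrations with 100 uM highest, in duplicate. Values reflect LIPC mRNA induction or suppression versus DMSO vehicle, from normalized qRT-PCR.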

Read-out in experiment [3]: Lipoprotein lipase (LPL), LPL (gene 4023)
The experiment in a line: LTEA_HepaRG_LPL: Life Technologies and Expression Analysis (LTEA) Assay for Lipoprotein lipase (LPL) using HepaRG (AID 2283515). The procedure, abridged:
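Concentration-response testing used half-log steps from 100 uM in 0.5% DMSO on human HepaRG cells, 48 h, duplicate wells. Phenobarbital 1 mM served as induction control; LPL mRNA was normalized to ACTB, GAPDH, POLR2A.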

Read-out in experiment [4]: MicroRNA 122 (MIR122), gene 406906
Description: LTEA_HepaRG_MIR122: Life Technologies and Expression Analysis (LTEA) Assay for MicroRNA 122 (MIR122) using HepaRG (AID 2283516). Also: the transcript read is the microRNA miR-122. In outline:
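Expression measured by microfluidic qRT-PCR with three housekeeping genes for normalisation, after 48 h treatment of HepaRG cultures. Eight concentrations (top 100 uM, half-log steps, 0.5% DMSO vehicle) in duplicate; gain or loss fitted relative to vehicle.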

Read-out in experiment [5]: matrix metalloproteinase-10 (MMP10), MMP10 (gene 4319)
The experiment in a line: LTEA_HepaRG_MMP10: Life Technologies and Expression Analysis (LTEA) Assay for matrix metalloproteinase-10 (MMP10) using HepaRG (AID 2283517). In outline: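 In differentiated HepaRG cultures kept in 0.5% DMSO, test chemicals act for 48 h over an eight-point range with a top dose of 100 uM. Expression is then quantified by TaqMan RT-PCR against ACTB, GAPDH and POLR2A.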

Read-out in a further experiment: MYC, MYC (gene 4609)
Description: LTEA_HepaRG_MYC: Life Technologies and Expression Analysis (LTEA) Assay for MYC using HepaRG (AID 2283518). In outline: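 MYC transcript changes, up or down relative to 0.5% DMSO, from TaqMan qRT-PCR normalized to three housekeeping genes. Human HepaRG cultures received chemicals for 48 h at eight half-log concentrations up to 100 uM, in duplicate.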

Read-out in experiment [6]: matrix metalloproteinase-3 (MMP3), MMP3 (gene 4314)
The experiment in a line: LTEA_HepaRG_MMP3: Life Technologies and Expression Analysis (LTEA) Assay for matrix metalloproteinase-3 (MMP3) using HepaRG (AID 2283519). In outline:
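Human liver HepaRG cultures received chemicals (top concentration 100 uM, 0.5% DMSO) for 48 h in duplicate. MMP3 mRNA induction or loss was then assessed via TaqMan qRT-PCR with housekeeping-gene normalisation.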

Read-out in experiment [7]: Paternally Expressed 10 (PEG10), PEG10 (gene 23089)
Description: LTEA_HepaRG_PEG10: Life Technologies and Expression Analysis (LTEA) Assay for Paternally Expressed 10 (PEG10) using HepaRG (AID 2283520). The procedure, abridged:
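PEG10 transcript measured by Fluidigm qRT-PCR, normalized to three housekeeping genes, in HepaRG cells treated 48 h (highest 100 uM, half-log steps, 0.5% DMSO vehicle). Cells plated 48 h before switching to serum-free induction medium.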

Read-out in experiment [8]: Nuclear factor NF-kappa-B p105 subunit (Homo sapiens) (UniProt P19838)
The experiment in a line: LTEA_HepaRG_NFKB1: Life Technologies and Expression Analysis (LTEA) Assay for Nuclear Factor Kappa B Subunit 1 (NFKB1) using HepaRG (AID 2283521).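 As to outcome: TaqMan qRT-PCR transcript normalised to ACTB GAPDH and POLR2A housekeeping genes.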 The procedure, abridged:
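Differentiated human HepaRG cells in serum-free induction medium with 0.5% DMSO were exposed for 48 h to eight half-log concentrations, top 100 uM, in duplicate. NFKB1 mRNA measured by Fluidigm TaqMan qRT-PCR, normalised to ACTB, GAPDH and POLR2A; bidirectional fit versus DMSO.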

Read-out in experiment [9]: Protein phosphatase 2A (PPP2R4), PTPA (gene 5524)
The experiment in a line: LTEA_HepaRG_PPP2R4: Life Technologies and Expression Analysis (LTEA) Assay for Protein phosphatase 2A (PPP2R4) using HepaRG (AID 2283522). In outline: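 Expression was quantified by Fluidigm qRT-PCR normalised to three housekeeping genes after 48 h treatment. Human HepaRG cells received an 8-point series from 100 µM downward by half-logs, in duplicate with 0.5% DMSO vehicle and 1 mM phenobarbital as induction control.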

Read-out in experiment [10]: Phosphatase and tensin (PTEN), PTEN (gene 5728)
Description: LTEA_HepaRG_PTEN: Life Technologies and Expression Analysis (LTEA) Assay for Phosphatase and tensin (PTEN) using HepaRG (AID 2283523). The procedure, abridged: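 Expression of PTEN is quantified in the human liver line HepaRG following two days of dosing (top concentration 100 uM, half-log dilutions, 0.5% DMSO). Values derive from bidirectional curve fitting relative to DMSO controls.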

Read-out in experiment [11]: solute carrier (SLC22A1), SLC22A1 (gene 6580)
The experiment in a line: LTEA_HepaRG_SLC22A1: Life Technologies and Expression Analysis (LTEA) Assay for solute carrier (SLC22A1) using HepaRG (AID 2283524).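 As to AC50: TaqMan qRT-PCR normalized to ACTB GAPDH and POLR2A housekeeping genes.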 In outline:
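Transcript induction or suppression of SLC22A1 in human HepaRG cultures is scored after 48 h chemical treatment, with DMSO (0.5%) as baseline for bidirectional fitting. Concentrations span eight half-log points topping at 100 uM.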

Read-out in experiment [12]: Pyruvate Dehydrogenase Kinase 4 (PDK4), PDK4 (gene 5166)
The experiment in a line: LTEA_HepaRG_PDK4: Life Technologies and Expression Analysis (LTEA) Assay for Pyruvate Dehydrogenase Kinase 4 (PDK4) using HepaRG (AID 2283525). In outline:
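Eight-point, half-log concentration series (max 100 uM, 0.5% DMSO) applied to differentiated HepaRG cells for 48 h in duplicate. Endpoint: PDK4 mRNA induction or repression by qRT-PCR against DMSO baseline.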

Read-out in experiment [13]: NAD(P)H dehydrogenase [quinone] 1 (NQO1), NQO1 (gene 1728)
The experiment in a line: LTEA_HepaRG_NQO1: Life Technologies and Expression Analysis (LTEA) Assay for NAD(P)H dehydrogenase [quinone] 1 (NQO1) using HepaRG (AID 2283526). The procedure, abridged:
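NQO1 transcript induction or loss measured by TaqMan qRT-PCR, referenced to three housekeeping genes and fitted bidirectionally against 0.5% DMSO. HepaRG cultures exposed 48 h, duplicate, eight-point half-log series, top 100 uM.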

Read-out in experiment [14]: Nuclear factor erythroid 2-related factor 2 (Homo sapiens) (UniProt Q16236)
The experiment in a line: LTEA_HepaRG_NFE2L2: Life Technologies and Expression Analysis (LTEA) Assay for Nuclear factor erythroid 2-related factor 2 (NFE2L2) Transcription Factor using HepaRG (AID 2283527).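 As to outcome: TaqMan qRT-PCR transcript level normalised to ACTB GAPDH and POLR2A housekeeping genes.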 The procedure, abridged: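 Human liver HepaRG line treated in duplicate for 48 h with an eight-point series topping at 100 uM. Gene expression of NFE2L2 by qRT-PCR, bidirectionally fitted against the vehicle control.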

Read-out in experiment [15]: succinate dehydrogenase complex iron sulfur subunit B (SDHB), SDHB (gene 6390)
The experiment in a line: LTEA_HepaRG_SDHB: Life Technologies and Expression Analysis (LTEA) Assay for succinate dehydrogenase complex iron sulfur subunit B (SDHB) using HepaRG (AID 2283528). In outline:
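HepaRG cells (~100,000/well, plated 48 h) exposed in duplicate for 48 h in serum-free induction medium to 8-point half-log series from 100 uM in 0.5% DMSO; mRNA by qRT-PCR normalised to ACTB, GAPDH, POLR2A; bidirectional fit versus DMSO.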

Read-out in experiment [16]: Signal transducer and activator of transcription 3 (Homo sapiens) (UniProt P40763)
The experiment in a line: LTEA_HepaRG_STAT3: Life Technologies and Expression Analysis (LTEA) Assay for Signal transducer and activator of transcription (STAT3) using HepaRG (AID 2283529). In outline: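 In this transcriptional endpoint, HepaRG cultures receive test chemicals at up to 100 uM for 48 h, tested in duplicate. STAT3 mRNA is normalized to ACTB, GAPDH and POLR2A.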

Read-out in experiment [17]: solute carrier (SLCO1B1), SLCO1B1 (gene 10599)
Description: LTEA_HepaRG_SLCO1B1: Life Technologies and Expression Analysis (LTEA) Assay for solute carrier (SLCO1B1) using HepaRG (AID 2283530). In outline:
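SLCO1B1 transcript levels were quantified by TaqMan qRT-PCR using three housekeeping genes for normalization. This followed 48 h chemical exposure (100 uM top, half-log, 8 points, 0.5% DMSO) of HepaRG liver cells, with gain or loss fitted relative to DMSO.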

Read-out in experiment [18]: sulfotransferase 2A1 (SULT2A1), SULT2A1 (gene 6822)
The experiment in a line: LTEA_HepaRG_SULT2A1: Life Technologies and Expression Analysis (LTEA) Assay for sulfotransferase 2A1 (SULT2A1) using HepaRG (AID 2283531). The procedure, abridged: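 Expression change of SULT2A1, by qRT-PCR with three housekeeping-gene normalization, was scored bidirectionally versus DMSO. Cells: differentiated HepaRG, dosed in duplicate for 48 h across 8 points, highest 100 µM, half-log dilution, 0.5% DMSO.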

Read-out in experiment [19]: Transforming Growth Factor (TGFA), TGFA (gene 7039)
The experiment in a line: LTEA_HepaRG_TGFA: Life Technologies and Expression Analysis (LTEA) Assay for Transforming Growth Factor (TGFA) using HepaRG (AID 2283532). The procedure, abridged: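 Gene expression of TGFA was quantified by qRT-PCR after human HepaRG cells were treated for 48 h with test chemicals (eight concentrations, highest 100 uM, 0.5% DMSO). Activity in either direction was fitted relative to DMSO.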

The structures appear in SMILES notation. Activity calls are given as the source filed them. The calls were made as follows: active = hit-call score of the fitted dose curve at least 0.9, where 1 is the maximum; inactive = score below 0.9.

Chain of Nuclear factor NF-kappa-B p105 subunit (Homo sapiens) (P19838 whole entry, looked up): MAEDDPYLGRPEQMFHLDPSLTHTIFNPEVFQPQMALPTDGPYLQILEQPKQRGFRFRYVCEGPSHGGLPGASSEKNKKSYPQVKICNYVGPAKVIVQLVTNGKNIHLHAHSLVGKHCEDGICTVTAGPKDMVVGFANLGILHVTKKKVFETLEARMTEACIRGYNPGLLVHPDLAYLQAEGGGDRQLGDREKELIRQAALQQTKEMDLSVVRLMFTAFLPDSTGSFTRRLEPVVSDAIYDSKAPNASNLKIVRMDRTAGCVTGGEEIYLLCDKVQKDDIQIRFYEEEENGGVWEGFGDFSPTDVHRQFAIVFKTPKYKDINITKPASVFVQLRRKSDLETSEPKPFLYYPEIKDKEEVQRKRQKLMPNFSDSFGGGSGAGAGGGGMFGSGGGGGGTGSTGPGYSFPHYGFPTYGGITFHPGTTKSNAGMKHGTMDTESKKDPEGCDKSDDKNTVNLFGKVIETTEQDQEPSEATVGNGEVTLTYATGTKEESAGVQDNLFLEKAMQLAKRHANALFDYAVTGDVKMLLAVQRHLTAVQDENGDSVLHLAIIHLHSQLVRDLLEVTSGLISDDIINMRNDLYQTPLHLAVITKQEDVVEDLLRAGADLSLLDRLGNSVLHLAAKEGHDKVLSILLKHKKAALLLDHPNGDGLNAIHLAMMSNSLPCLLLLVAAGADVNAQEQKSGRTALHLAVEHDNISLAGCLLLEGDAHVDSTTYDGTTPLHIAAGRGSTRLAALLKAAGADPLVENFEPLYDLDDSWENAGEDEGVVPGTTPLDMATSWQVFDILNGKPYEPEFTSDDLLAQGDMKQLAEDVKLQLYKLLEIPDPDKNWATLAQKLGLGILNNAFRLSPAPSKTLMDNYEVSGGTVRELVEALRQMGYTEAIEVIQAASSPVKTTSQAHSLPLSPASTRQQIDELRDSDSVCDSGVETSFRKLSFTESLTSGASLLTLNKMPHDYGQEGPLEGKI
Chain of Signal transducer and activator of transcription 3 (Homo sapiens) (P40763 whole entry, looked up): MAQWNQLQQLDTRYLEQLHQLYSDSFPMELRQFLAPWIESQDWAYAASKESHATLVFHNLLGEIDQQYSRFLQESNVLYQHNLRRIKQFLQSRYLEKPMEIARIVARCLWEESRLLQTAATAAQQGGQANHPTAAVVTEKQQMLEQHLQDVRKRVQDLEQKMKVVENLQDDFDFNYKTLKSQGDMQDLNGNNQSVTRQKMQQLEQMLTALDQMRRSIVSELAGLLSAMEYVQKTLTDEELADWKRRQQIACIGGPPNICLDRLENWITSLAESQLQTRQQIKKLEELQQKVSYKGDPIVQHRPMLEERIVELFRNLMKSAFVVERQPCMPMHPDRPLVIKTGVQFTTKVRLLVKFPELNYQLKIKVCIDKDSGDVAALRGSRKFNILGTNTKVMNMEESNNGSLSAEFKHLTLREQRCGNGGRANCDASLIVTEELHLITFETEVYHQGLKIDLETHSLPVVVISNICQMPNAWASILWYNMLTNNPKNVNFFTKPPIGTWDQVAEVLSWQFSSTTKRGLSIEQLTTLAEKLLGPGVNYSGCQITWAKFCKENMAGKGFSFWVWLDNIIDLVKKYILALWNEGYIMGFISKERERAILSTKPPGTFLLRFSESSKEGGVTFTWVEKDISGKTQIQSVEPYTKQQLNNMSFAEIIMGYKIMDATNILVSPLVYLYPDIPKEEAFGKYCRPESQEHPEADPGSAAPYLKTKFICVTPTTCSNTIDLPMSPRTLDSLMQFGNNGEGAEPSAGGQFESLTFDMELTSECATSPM
Chain of Nuclear factor erythroid 2-related factor 2 (Homo sapiens) (Q16236 whole entry, looked up): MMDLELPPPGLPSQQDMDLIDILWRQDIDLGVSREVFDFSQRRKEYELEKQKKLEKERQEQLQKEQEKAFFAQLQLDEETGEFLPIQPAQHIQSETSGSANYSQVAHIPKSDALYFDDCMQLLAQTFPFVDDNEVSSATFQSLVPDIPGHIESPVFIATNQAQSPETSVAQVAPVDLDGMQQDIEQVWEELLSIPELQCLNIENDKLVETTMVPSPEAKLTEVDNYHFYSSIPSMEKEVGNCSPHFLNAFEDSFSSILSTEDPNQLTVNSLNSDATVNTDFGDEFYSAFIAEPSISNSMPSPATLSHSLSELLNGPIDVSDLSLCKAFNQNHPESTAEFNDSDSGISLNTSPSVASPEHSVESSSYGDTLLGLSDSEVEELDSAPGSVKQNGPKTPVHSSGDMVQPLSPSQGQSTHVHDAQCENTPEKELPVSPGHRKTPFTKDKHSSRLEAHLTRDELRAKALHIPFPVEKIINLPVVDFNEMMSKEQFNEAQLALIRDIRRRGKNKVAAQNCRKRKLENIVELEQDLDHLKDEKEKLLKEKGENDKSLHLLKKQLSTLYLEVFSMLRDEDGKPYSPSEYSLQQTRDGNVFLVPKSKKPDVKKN

Usually AC50 stands for the midpoint of the concentration-response curve, whichever way the signal moves. Turning to `O=S1OCC2C(CO1)C1(Cl)C(Cl)=C(Cl)C2(Cl)C1(Cl)Cl` (stereo not given), the result in experiment [1], in [5], in [6], in experiment [7], in experiment [8] and in experiment [9] was inactive. The result in experiment [10], in [12], in experiment [13], in experiment [14], in [15] and in experiment [16] was inactive. The compound was called inactive in [19]. Moreover, the AC50 in [2] is 62.7 µM (active); in experiment [3], 87.5 µM (active); in experiment [4], 89.1 µM (active); with MYC, MYC (gene 4609), 77.5 µM (active); in experiment [11], 63 µM (active); in [17], 20.8 µM (active). The AC50 in experiment [18] was 91.7 µM (active).

`O=C1c2ccccc2C(=O)N1SC(Cl)(Cl)Cl`: the outcome in experiment [1] is “inactive”; in experiment [2], “inactive”; in [3], “inactive”; in experiment [4], “inactive”; in [5] it was “inactive”; with MYC, MYC (gene 4609), “inactive”. The compound was called inactive in experiment [6], in [7], in [8], in experiment [9], in experiment [10] and in experiment [11]. Also, the compound was called inactive in [12], in [13], in [14], in [15], in experiment [16] and in [17]. Further, the compound was called inactive in experiment [18] and in experiment [19].

Regarding `CCN(CC)C(=O)SCc1ccc(Cl)cc1`, the outcome in experiment [1] was “inactive”; in experiment [2] it was “inactive”; in experiment [3] it was “inactive”; in experiment [4] it was “inactive”; in experiment [5], “inactive”; with MYC, MYC (gene 4609) it was “inactive”. In addition, the outcome in [6], in [7], in experiment [8], in experiment [9], in experiment [10] and in experiment [11] was inactive. Moreover, the outcome in experiment [12], in [13], in experiment [14], in experiment [15], in experiment [16] and in [17] was inactive. Also, the compound was called inactive in experiment [18] and in experiment [19].

For the compound `CC1(C)C(C=C(Cl)Cl)C1C(=O)OC(C#N)c1ccc(F)c(Oc2ccccc2)c1` (stereo not given), the outcome in experiment [1] is “inactive”; in experiment [2], “inactive”; in [3], “inactive”; in experiment [4], “inactive”; in [5], “inactive”; in the experiment with MYC, MYC (gene 4609) it was “inactive”. The result in [6], in [7], in [8], in [9], in experiment [10] and in experiment [11] was inactive. For the same compound, the result in experiment [13], in experiment [15], in experiment [16], in experiment [17] and in experiment [19] was inactive. The AC50 in experiment [12], in [14] and in experiment [18] was 50 µM (active) in each case.

For `CCOCN(C(=O)CCl)c1c(C)cccc1CC`, the outcome in experiment [1] was “inactive”; in experiment [3], “inactive”; in experiment [5], “inactive”; with MYC, MYC (gene 4609), “inactive”; in [6] it was “inactive”; in experiment [7], “inactive”. Moreover, the outcome in experiment [9], in experiment [10], in [13], in experiment [14], in experiment [15] and in experiment [16] was inactive. In [19], the result was inactive. Besides, the AC50 in experiment [2] was 88.4 µM (active); in experiment [4] it was 50 µM (active); in [8], 0.338 µM (active); in experiment [11], 81.1 µM (active); in experiment [12], 50 µM (active); in experiment [17], 81.3 µM (active). For the same compound, the AC50 in experiment [18] was 83.8 µM (active).
